PubChem BioAssay (NCI)
Values joined by “and” are separate entries in the source; they are usually repeats but may differ in a detail not shown here. Equal values may be shown once. The panel holds about 83,000 compounds, 20% with a hit somewhere; the sample as a whole holds those more often.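 Assay: single dose, 48 h. Readout: percent growth (0 = no net growth; negative = cell death). Active: <10.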 Active and inactive are the calls of the source.

Tested on: K-562 leukemia
Assay: NCI-60 one-dose screen, 48 h (100 = growth as untreated, 0 = no growth, -100 = all killed)
Conditions: 10 µM unless noted

Row | Compound | growth
1 | Cc1ccc2c(n1)C(=O)C(Cl)=C(Nc1ccc(C#N)cc1)C2=O | 5.72% (active)
2 | CC(C)(O)c1cncc(-c2ccc3ncc(C#N)c(N4CCc5cc(F)c(Cl)cc54)c3c2)c1 | 29.6% (inactive)
3 | O=c1c2ccccc2cc2n1CCN=C2c1ccccc1 | 103% (inactive)
4 | O=C(CN1CCN(c2cc(=O)[nH]c3ccc(F)cc23)CC1)N(c1ccccc1)c1ccccc1 | 94.9% (inactive)
5 | CCc1cc(OC(=O)N2CCC(N3CCCCC3)CC2)ccc1Nc1cc(-c2ccc(-n3cccn3)cc2)[nH]n1 | -17.2% (active)
6 | CCCC/C(=C\c1ccc(O)c(O)c1)C(=O)NC(Cc1ccccc1)C(=O)C(=O)NCCc1ccc(OC)cc1 (stereo not given) | 91.5% (inactive)
7 | CN(C)c1ccc(-c2cc(-c3c[nH]c4ccccc34)nc(N)c2C#N)cc1 | 17.5% (inactive)
8 | COc1cc(C(=O)c2cc(C(C)=O)c3ccc(C)cn23)cc(OC)c1OC | 19.2% (inactive)
9 | CCOC(=O)c1ccccc1NC1=C(Cl)C(=O)c2nc(C)ccc2C1=O | 89.6% (inactive)
10 | CN(C)S(=O)(=O)c1ccc(-c2nc(C(Cl)Cl)nc3cc(-c4ccccc4)nn23)cc1 | 52.2% (inactive)
11 | CN1CCN(c2ccc(Nc3nc(NCCCNS(=O)(=O)c4ccc(Cl)cc4)c4sccc4n3)cc2)CC1 | 12.5% (inactive)
12 | O=C1[C@@H]2Cc3c([nH]c4ccccc34)[C@H](c3ccc(Cl)cc3)N2C(=O)CN1C1CCN(Cc2ccccc2)CC1 | 9.57% (active)
13 | CN1CCN(CCNc2nc(-c3cccc(NS(=O)(=O)c4cccc5c(N(C)C)cccc45)c3)cs2)CC1 | 10.6% (inactive)
14 | C#C[C@]1(O)CC[C@H]2[C@@H]3CC=C4c5sc(Nc6ncccc6C)nc5CC[C@]4(C)[C@H]3CC[C@@]21C | -9.62% (active)
15 | CC(=O)N(O)CCCCCNC(=O)CCC(=O)N(O)CCCCCNC(=O)CCC(=O)N(O)CCCCCN(CCCCCCCCCC[P+](c1ccccc1)(c1ccccc1)c1ccccc1)CCCCCCCCCC[P+](c1ccccc1)(c1ccccc1)c1ccccc1 | 9.98% (active)
16 | O=C1Nc2ccccc2/C1=N\c1nnc(-c2ccccc2)o1 | 103% (inactive)
17 | CCCCCCCCCC(=O)NC(C)(C)C(=O)N1CCC[C@H]1C(=O)N[C@@H](CC(C)C)C(=O)N[C@@](C)(CC)C(=O)N[C@@H](CCC(N)=O)C(=O)N[C@H](CCC(N)=O)C(=O)NC(C)(C)C(=O)NC(C)(C)C(=O)N[C@@H](CCC(N)=O)C(=O)N[C@H](CC(C)C)C(=O)N[C@H](CO)CC(C)C | -81.3% (active) and 23% (inactive)
18 | Fc1cccc(Cl)c1/C=N/Nc1nc(N/N=C/c2c(F)cccc2Cl)nc(N2CCCCC2)n1 | 32.3% (inactive)
19 | Cc1ccc(/C(N)=N/C(N)=N/c2nc3ccccc3s2)cc1 | 82.5% (inactive)
20 | CCc1cc2c(cc1Cl)nc1c(=O)[nH]c(=O)nc-1n2CCOCC(C)(C)C | 57.4% (inactive)

Row | Compound | growth
21 | Cc1csc(/N=C(N)/N=C(\N)c2cccc(Br)c2)n1 | 57% (inactive)
22 | Brc1cccc(-c2cc(-c3cnc4c(c3)OCCO4)n[nH]2)c1 | 16.6% (inactive)
23 | CN(C)CC(=O)Nc1nc(-c2cccc(NS(=O)(=O)c3cccc4c(N(C)C)cccc34)c2)cs1 | 65.1% (inactive)
24 | O=C(/C=C/c1cc(Cl)ccc1Cl)Nc1ncc(Cc2ccc(Cl)cc2)s1 | 9.62% (active)
25 | Nc1ncc(-c2ccc3ncnc(NCc4ccccc4)c3c2)cn1 | 67.6% (inactive)
26 | Cc1ccc(-c2cc3nc(C(Cl)Cl)nc(-c4ccc(S(=O)(=O)N(C)C)cc4)n3n2)cc1 | 41% (inactive)
27 | CCN(CC)CCOc1ccc(C(=C(c2ccccc2)C2CCCC2)c2ccc(OCCN(CC)CC)cc2)cc1 | 8.22% (active)
28 | COC(=O)c1cccc(NC2=C(Cl)C(=O)c3nc(C)ccc3C2=O)c1 | 6.34% (active)
29 | COc1cc(/C=N\NC(=O)c2ccc3nc(-c4ccc(Br)cc4)[nH]c3c2)cc(OC)c1OC | 22.5% (inactive)
30 | NC1=NC2(CCCC2)N(c2ccc(S(=O)(=O)Nc3nccs3)cc2)C(N)=N1 | 96.5% (inactive)
31 | N#C/C(=N\Nc1ccc(F)cc1)C(=O)Nc1cc(-c2ccccc2)nn1-c1ccccc1 | 12.8% (inactive)
32 | Cc1ccc(S(=O)(=O)c2nc(-c3ccc(F)cc3)oc2S(C)(=O)=O)cc1 | 1.76% (active)
33 | CC(O)c1cccc(/C(N)=N/C(N)=N/c2nc3ccccc3s2)c1 (stereo not given) | 72% (inactive)
34 | CCOc1cccc(/C(N)=N/C(N)=N/c2nc3ccccc3s2)c1 | 77.3% (inactive)
35 | O=C(CCl)Nc1ccc(NC(=O)c2cc(Cl)ccc2O)c(Cl)c1 | 32.8% (inactive)
36 | Clc1ccc(CSc2nnc(-c3ccc(Cl)cc3)n2-c2ccccc2)cc1 | 91.3% (inactive)
37 | CC(C)(C)OC(=O)NCc1ccc(CNc2c([N+](=O)[O-])cnc3ccccc23)cc1 | 28.5% (inactive)
38 | NS(=O)(=O)c1ccc(Nc2nc(N/N=C/c3ccc4c(c3)OCO4)nc(Nc3ccccc3)n2)cc1 | 33.2% (inactive)
39 | Cc1cc(=O)oc2cc(OCCCOc3ccc(/C=C/C(=O)Nc4ccc(Br)cc4)cc3)ccc12 | 78.4% (inactive)
40 | CNC(=O)c1cc(N2CCc3cc(NC(=O)Nc4ccc(N5CCOCC5)c(C(F)(F)F)c4)ccc32)ccn1 | 7.92% (active)
